In PubChem BioAssay (NCATS):
Several values for one entry are separate records, joined by “and”; a condition that tells them apart may be missing. Identical values can stand only once. Records with an inconclusive call do not appear. The source holds several records for some structures; these can differ, active in one and inactive in another. Activity calls are given as the source filed them. Calls come from the whole dose curve; as a rule, active = well fitted curve in the direction sought with a large enough effect; inconclusive = small, poorly fitted or top-dose-only effect, or another doubt; inactive = no such curve, though single readings can be large; an effect the other way counts as inactive or inconclusive.

What was measured:
CRL-7250 = normal cell line; assay: Cytotoxic Profiling of Annotated Libraries Using Quantitative High-Throughput Screening (AID 1296008); conditions: Five cell lines viability, CellTiter-Glo ATP luminescence, 48-72 h; max response: stronger effect = lower value; note: nearly all actives have a fitted effect of over 60% in size; note: potency is the fitted concentration of half-maximal effect; for max response: % is set by controls: 0 for no effect and ±100 for the full control effect
In short: (§1)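 Cells exposed to compounds for 48 or 72 hr at 37 degrees Celsius. Viability read as ATP-coupled luminescence with CellTiter-Glo after 10 min at room temperature.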

NIH3T3 [1] = assay: as above; conditions: Five cell lines viability, CellTiter-Glo ATP luminescence, 48-72 h; max response: stronger effect = lower value
In short: as §1

HACAT [2] = assay: qHTS assay to identify novel small-molecules to repurpose for Merkel cell carcinoma treatment (AID 1296009); conditions: MCC and control cell lines, CellTiter-Glo viability, 72 h; at 44.8 µM (top of the series) unless noted; note: nearly all actives have a fitted effect of over 60% in size; note: potency is the fitted concentration of half-maximal effect
In short: (§2)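 Cells were treated for 72 hr at 37 degree celsius with compounds in 8- or 11-point dose response. Viability was read by CellTiter-Glo luminescence, normalized to no-cell (cytotoxicity) and DMSO controls.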

MCC-13 = assay: as above; conditions: MCC and control cell lines, CellTiter-Glo viability, 72 h; series mostly up to 46 µM
In short: as §2

MKL-1 = assay: as above; conditions: MCC and control cell lines, CellTiter-Glo viability, 72 h; series mostly up to 46 µM
In short: as §2

MKL-2 = assay: as above; conditions: MCC and control cell lines, CellTiter-Glo viability, 72 h; series mostly up to 46 µM
In short: as §2

NIH3T3 [3] = assay: as above; conditions: MCC and control cell lines, CellTiter-Glo viability, 72 h; at 44.8 µM (top of the series) unless noted
In short: as §2

WaGa = assay: as above; conditions: MCC and control cell lines, CellTiter-Glo viability, 72 h; series mostly up to 46 µM
In short: as §2

C33A = assay: Primary qHTS to identify gynecologic anti-cancer compounds using libraries of approved drugs and bioactive compounds (AID 1345084); conditions: Gynecologic cancer cell panel viability, ATPlite luminescence, 48 h; series mostly up to 57.5 µM; note: % is set by controls: 0 for no effect and ±100 for the full control effect; nearly all actives have a fitted effect of over 55% in size
In short: (§3)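 Cells, 1,000 per well, plated 16 h, then exposed 48 h at 37 C to compounds. Viability by ATPlite luminescence after 15 min at room temperature.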

CAOV3 = assay: as above; conditions: Gynecologic cancer cell panel viability, ATPlite luminescence, 48 h; series mostly up to 57.5 µM
In short: as §3

CASKI = assay: as above; conditions: Gynecologic cancer cell panel viability, ATPlite luminescence, 48 h; series mostly up to 57.5 µM
In short: as §3

Es-2 = assay: as above; conditions: Gynecologic cancer cell panel viability, ATPlite luminescence, 48 h; series mostly up to 57.5 µM
In short: as §3

HaCat [4] = assay: Cytotoxic Profiling of Annotated Libraries Using Quantitative High-Throughput Screening (AID 1296008); conditions: Five cell lines viability, CellTiter-Glo ATP luminescence, 48-72 h; max response: stronger effect = lower value; note: nearly all actives have a fitted effect of over 60% in size; note: potency is the fitted concentration of half-maximal effect; for max response: % is set by controls: 0 for no effect and ±100 for the full control effect
In short: as §1

KB-3-1 = assay: as above; conditions: Five cell lines viability, CellTiter-Glo ATP luminescence, 48-72 h; max response: stronger effect = lower value
In short: as §1

MCC-26 = assay: qHTS assay to identify novel small-molecules to repurpose for Merkel cell carcinoma treatment (AID 1296009); conditions: MCC and control cell lines, CellTiter-Glo viability, 72 h; series mostly up to 46 µM; note: nearly all actives have a fitted effect of over 60% in size; note: potency is the fitted concentration of half-maximal effect
In short: as §2

UISO = assay: as above; conditions: MCC and control cell lines, CellTiter-Glo viability, 72 h; series mostly up to 46 µM
In short: as §2

HEK293 = assay: Cytotoxic Profiling of Annotated Libraries Using Quantitative High-Throughput Screening (AID 1296008); conditions: Five cell lines viability, CellTiter-Glo ATP luminescence, 48-72 h; max response: stronger effect = lower value; note: nearly all actives have a fitted effect of over 60% in size; note: potency is the fitted concentration of half-maximal effect; for max response: % is set by controls: 0 for no effect and ±100 for the full control effect
In short: as §1

W2 = assay: qHTS profiling for inhibitors of Plasmodium falciparum proliferation (AID 504749); note: nearly all actives have a fitted effect of over 60% in size; note: potency is the fitted concentration of half-maximal effect; conditions: P. falciparum in erythrocytes, SYBR Green DNA, 72 h; series mostly up to 28.7 µM
In short: (§4)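 P. falciparum-infected erythrocytes (0.3% parasitemia, 2.5% hematocrit) incubated with compound 72 h at 37 C, 5% CO2. Parasite DNA detected by SYBR Green after lysis, overnight at room temperature; normalised to 0.29 uM artemisinin and DMSO.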

HEK293T = assay: qHTS assay to identify novel small-molecules to repurpose for Merkel cell carcinoma treatment (AID 1296009); conditions: MCC and control cell lines, CellTiter-Glo viability, 72 h; at 44.8 µM (top of the series); note: nearly all actives have a fitted effect of over 60% in size; note: potency is the fitted concentration of half-maximal effect
In short: as §2

TAB165 = assay: qHTS profiling for inhibitors of Plasmodium falciparum proliferation (AID 504749); note: nearly all actives have a fitted effect of over 60% in size; note: potency is the fitted concentration of half-maximal effect; conditions: P. falciparum in erythrocytes, SYBR Green DNA, 72 h; series mostly up to 28.7 µM
In short: as §4

COc1cc(Oc2ccnc3cc(OC)c(OC)cc23)ccc1NC(=O)NC(C)c1nccs1 (centres undefined)
inactive: max response (CRL-7250) -3.15% and -18.6% | outcome (NIH3T3 [1]) | outcome (HACAT [2]) | Potency (MCC-13) | Potency (MKL-1) | Potency (MKL-2) | outcome (NIH3T3 [3]) | Potency (WaGa) | Potency (C33A) | Potency (CAOV3) | Potency (CASKI) | Potency (Es-2)

O=C(C=Cc1ccc(/C=C/C(=O)Nc2ccc(C3=NCCN3)cc2)cc1)Nc1ccc(C2=NCCN2)cc1
inactive: outcome (CRL-7250) | max response (HaCat [4]) -9.67% | outcome (KB-3-1) | outcome (NIH3T3 [1]) | Potency (MCC-13) | Potency (MCC-26) | Potency (MKL-1) | Potency (MKL-2) | outcome (NIH3T3 [3]) | Potency (UISO) | Potency (WaGa)

Oc1cccc(-c2nc(N3CCOCC3)c3oc4ncccc4c3n2)c1
active: Potency (CRL-7250) 76.2 nM | Potency (HEK293) 171 nM | Potency (NIH3T3 [1]) 762 nM

CN(C)c1ccc(C2Nc3ccc4ccccc4c3C3=C2C(=O)CC(C)(C)C3)cc1Br (centres undefined)
inactive: max response (CRL-7250) -23.7% and -20.8% | max response (HaCat [4]) -24.3% and -7.34% | max response (KB-3-1) 1.11% and -17.2% | max response (NIH3T3 [1]) -6.99% and -2.22% | Potency (MCC-13) | Potency (MCC-26) | Potency (MKL-1) | Potency (MKL-2) | Potency (UISO) | Potency (WaGa) | Potency (C33A) | Potency (CAOV3) | Potency (CASKI) | Potency (Es-2)

C[C@]12CCC(=O)C=C1CC[C@@H]1[C@@H]2[C@@H](O)C[C@@]2(C)[C@H]1CC[C@]2(O)C(=O)CO
inactive: max response (CRL-7250) 3.48% | max response (HEK293) -3.59% | max response (NIH3T3 [1]) 1.04% | Potency (MCC-13) | Potency (MCC-26) | Potency (MKL-1) | Potency (MKL-2) | Potency (UISO) | Potency (WaGa) | Potency (C33A) | Potency (CASKI) | Potency (Es-2)

Nc1cccc(S(=O)(=O)N2CCCN(S(=O)(=O)c3ccc4c(c3)OCCO4)CC2)c1
inactive: max response (CRL-7250) 0.264% | max response (HaCat [4]) -12.2% | max response (KB-3-1) -7.85% | max response (NIH3T3 [1]) -8.98% | Potency (MCC-13) | Potency (MKL-1) | Potency (MKL-2) | Potency (UISO) | Potency (WaGa)

COc1ccc(-c2ccc3c(N4CCOCC4)nc(N4C[C@@H](C)O[C@@H](C)C4)nc3n2)cc1CO
inactive: Potency (MKL-1)
active: Potency (CRL-7250) 296 nM | Potency (HEK293) 662 nM | Potency (KB-3-1) 1660 nM | Potency (NIH3T3 [1]) 3720 nM

CN1CCN(CCCN2c3ccccc3Sc3ccc(C(F)(F)F)cc32)CC1
inactive: outcome (HEK293) | max response (HaCat [4]) -7.86% | outcome (HaCat [4]) | max response (KB-3-1) -5.37% | outcome (KB-3-1) | max response (NIH3T3 [1]) -0.173% | outcome (HACAT [2]) | outcome (HEK293T) | Potency (MCC-13) | Potency (MKL-1) | Potency (UISO) | Potency (WaGa) | Potency (C33A)
10.6 µM (active) and inactive: Potency (MKL-2)
active: Potency (W2) 4780 nM | Potency (HEK293) 23700 nM

Cc1ccc(-n2nc(C(C)(C)C)cc2NC(=O)Nc2ccc(OCCN3CCOCC3)c3ccccc23)cc1
inactive: max response (CRL-7250) 1.93% and -9.63% | outcome (KB-3-1) | max response (NIH3T3 [1]) -5.48% | outcome (HACAT [2]) | Potency (MCC-13) | Potency (MCC-26) | Potency (WaGa) | Potency (C33A) | Potency (CASKI) | Potency (Es-2)
active: Potency (MKL-2) 18.8 µM
inactive and 23.7 µM (active): Potency (MKL-1)

Nc1nc2ccc(OC(F)(F)F)cc2s1
inactive: Potency (TAB165) | Potency (W2) | outcome (CRL-7250) | max response (HaCat [4]) -58.3% | outcome (HaCat [4]) | max response (KB-3-1) -6.76% | max response (NIH3T3 [1]) -3.98% | outcome (HACAT [2]) | Potency (MCC-13) | Potency (MCC-26) | Potency (MKL-1) | Potency (MKL-2) | Potency (UISO) | Potency (WaGa) | Potency (C33A) | Potency (CAOV3) | Potency (CASKI) | Potency (Es-2)

Cc1ccc(N(CC2=NCCN2)c2cccc(O)c2)cc1
inactive: Potency (TAB165) | Potency (W2) | max response (HaCat [4]) 1.48% | outcome (HaCat [4]) | max response (KB-3-1) 5.53% and -7.75% | max response (NIH3T3 [1]) -17.8% and -24.2% | outcome (HACAT [2]) | Potency (MCC-13) | Potency (MCC-26) | Potency (MKL-1) | Potency (MKL-2) | Potency (UISO) | Potency (WaGa) | Potency (C33A) | Potency (CAOV3) | Potency (CASKI) | Potency (Es-2)
